Results from PubChem BioAssay.

Tested on: Plasmodium falciparum Sir2 (PF13_0152, Sir2A)
Assay: Plasmodium falciparum Sir2A binding compounds – biochemical, small-molecule microarray, 635 nm fluorescence, primary screen (AID 1098);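 note: score merges spot fluorescence intensity with its signal-to-noise ratio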
Settings: fluorescence 635 nm, higher = more signal

Row | Structure (SMILES) | composite z-score
1 | COC(=O)[C@H]1N=C(c2ccc(OCCCO)cc2)O[C@H]1c1ccccc1CN=[N+]=[N-] | 0.555
2 | C[N+](C)(C)CCCCNC(=O)[C@H]1C[C@H]2C(=O)NCC(=O)N2[C@H]1c1ccc(O)cc1 | 1.29
3 | CN(C)CCCCCCNC(=O)[C@@H]1C[C@@H]2C(=O)NCC(=O)N2[C@@H]1c1ccc(O)cc1 | 1.25
4 | COc1ccc(C#Cc2ccc3c(c2)[C@]2(C(=O)N3)[C@H](c3ccc(OCCO)cc3)N3[C@H](c4ccccc4)[C@H](c4ccccc4)OC(=O)[C@H]3[C@@H]2C(=O)N2CCN(c3ncccn3)CC2)cc1 | 1.12
5 | [N-]=[N+]=NCc1ccccc1[C@H]1OC(c2ccc(OCCCO)cc2)=N[C@@]1(Cc1ccccc1)C(N)=O | 1.51
6 | C#CCOC(=O)N[C@H](C=CCCCC)c1ccccc1 | -0.257
7 | COc1cccc(C[C@H]2C[C@@H](CO[Si](C(C)C)(C(C)C)C(C)C)N3C(=O)[C@]4(C(C)=O)O[C@]23[C@H]2C(=O)N(C)C(=O)[C@H]24)c1 | 0.817
8 | C=C(COC)/C(=C/C[C@@H](OC(=O)c1ccncc1)c1cccc(OCCO)c1)c1cc(C(=O)OC)ccc1OC | 0.756
9 | C[N+](C)(C)CCCC[C@@H]1NC(=O)[C@@H]2C[C@H](C(=O)NCCCCCNC(=O)CS)[C@H](c3cccc(OCCO)c3)N2C1=O | 1.71
10 | CCCCCCCCCCC(O)C1C=CC2C(=O)NC(=O)C2N1Nc1ccccn1 (stereo unspecified) | 1.07
11 | CCOC(=O)C[C@H]1[C@H](OC(=O)c2ccc(C(=O)c3ccccc3)cc2)[C@@H](NC(=O)C2CCCCC2)c2cc(OCCCO)ccc2N1C(=O)Cc1ccc(OC)cc1 | 0.331
